Where “and” joins values, the source holds several entries; their conditions need not be identical. Identical values can stand only once. The panel holds about 83,000 compounds, 20% with a hit somewhere; the sample as a whole holds those more often.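 The test compound was applied at a single concentration to cells in 96-well plates for 48 hours, and percent growth was recorded.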 Calls of active or inactive are those of the source. Rule for the calls: active = growth percent below 10; inactive = the rest.

For the assay, the system named is MDA-MB-468 breast. Kind of assay: NCI-60 one-dose screen, 48 h (100 = growth as untreated, 0 = no growth, -100 = all killed). The conditions noted are these: 10 µM unless noted.
Regarding `Nc1c(CNCc2nnn(Cc3ccccc3)c2N)nnn1Cc1ccccc1`, the growth was 100% (inactive). As to `C/C(=C(/C)C1CC1CCNC1CCC(NC(=O)OC(C)(C)C)CC1)c1ccccc1` (configuration not stated), the growth was 35.3% (inactive). Consider `CCN1CCN(C(=O)[C@]23CCC(C)(C)C[C@H]2C2=CC[C@@H]4[C@@]5(C)Cc6c([nH]c7ccccc67)C(C)(C)[C@@H]5CC[C@@]4(C)[C@]2(C)CC3)CC1`, for which the growth was 84.7% (inactive).

Turning to `CCN(CC)CCC(CNc1c2ccc([N+](=O)[O-])cc2nc2cc(OC)c(OC)cc12)c1ccccc1` (configuration not stated), the growth is -58% (active) and -86.9% (active). Regarding `O=C(CCCCCCN1CC(=O)N2[C@@H](c3ccc(Cl)c(F)c3)c3[nH]c4ccccc4c3C[C@H]2C1=O)NO`, the growth is 85.5% (inactive).

On to `CC(C)(C)Nc1nc2c(OCCc3ccccc3)cccn2c1-c1ccccc1Cl`, for which the growth is -27.8% (active). As to `CN(C)/N=C/c1ccccc1O`, the growth is 97.8% (inactive). For `C=C(C)[C@@H]1CC[C@]2(C(=O)Nc3ccccn3)CC[C@]3(C)[C@H](CC[C@@H]4[C@@]5(C)CCCNC(C)(C)[C@@H]5CC[C@]43C)[C@@H]12`, the growth was -13.8% (active).

As to `O=S(=O)(NCCNc1nccc(-c2c(-c3ccc(F)c(O)c3)nc3sccn23)n1)c1ccccc1`, the growth is 83.2% (inactive). For the compound `CN(C[C@@H]1COCCO1)S(=O)(=O)Nc1ccc2ccc3ncc(-c4cnn(C)c4)cc3c(=O)c2c1`, the growth was 49.9% (inactive).

As for `CCN1CCN(c2ccc(NC(=O)Nc3nc4ccc(-c5ccccc5OC)cc4s3)cc2)CC1`, the growth is -76.7% (active). As to `CCOC(=O)c1c2c(n3ccccc13)C(=O)c1ncccc1C2=O`, the growth is 80.8% (inactive).

Values taken from PubChem BioAssay (NCI).
